# Compounds with a hit are over-represented: about 6.6% of the library has one in this group of screens.
# PTAP TSG101 blk = qHTS Assay for Iinhibitors of HIV-1 Budding by Blocking the Interaction of PTAP/TSG101 | Fluorescence polarization, FITC-PTAP peptide / Tsg101 binding | Potency, µM (top dose mostly 115 µM), inactives show top-dose activity change, negative = inhibition, hits mostly inhibitors | 340,000 tested, under 10 active | AID 493005, 2010; active = well fitted inhibition curve with a large enough effect in the main read-out, with a control signal flat, not every such curve was filed as active; inconclusive = small, poorly fitted or top-dose-only effect, or effect the other way, or a change in a side signal; inactive = no such curve, though single readings can be large or run the other way; also: % of control where 0% means no effect
# Target sequence (Q99816 whole entry, looked up): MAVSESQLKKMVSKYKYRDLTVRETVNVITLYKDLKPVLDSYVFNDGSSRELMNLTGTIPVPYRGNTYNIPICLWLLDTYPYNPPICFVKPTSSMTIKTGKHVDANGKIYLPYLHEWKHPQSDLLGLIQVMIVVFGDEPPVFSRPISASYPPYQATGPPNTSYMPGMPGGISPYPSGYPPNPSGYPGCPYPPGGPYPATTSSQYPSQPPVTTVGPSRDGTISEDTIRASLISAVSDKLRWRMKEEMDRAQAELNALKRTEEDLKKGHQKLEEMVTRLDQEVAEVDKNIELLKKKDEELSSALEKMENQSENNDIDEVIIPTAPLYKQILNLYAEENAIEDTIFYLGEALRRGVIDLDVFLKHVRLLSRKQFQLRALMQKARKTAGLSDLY
#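 Fluorescence anisotropy tracks displacement of a FITC-tagged PTAP peptide (50 nM) from the Tsg101 binding domain (10 uM), following a 20 min room-temperature incubation at pH 7.5.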
# KB-V1 MDR tox = qHTS assay for MDR1-selective chemotherapeutics: Primary screen using the drug-selected MDR subline cells KB-V1; KB-V1 MDR cells viability, CellTiter-Glo, 72 h; Potency, µM (titrated, usually from 46.1 µM), usual class: cytotoxic; actives 3.4% (n = 400,000); AID 1347076, 2019; also: % is scaled to controls: 0 for no effect and ±100 for the full control effect; nearly all actives have a fitted effect of over 60% in size
#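 Potencies derive from concentration-effect curves fitted to normalized luminescence (CellTiter-Glo) of KB-V1 cells treated for 72 h at 37 degrees C in phenol-red-free DMEM containing 10% FBS.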
# KB-3-1 cytotox = qHTS assay for MDR1-selective chemotherapeutics: Primary screen using the parental adenocarcinoma cell KB-3-1. KB-3-1 viability, CellTiter-Glo ATP luminescence, 72 h. Potency, µM (titrated, usually from 46.1 µM), most hits filed as cytotoxic. actives 1.4% (n = 400,000). AID 1347075, 2019; also: % is scaled to controls: 0 for no effect and ±100 for the full control effect; nearly all actives have a fitted effect of over 60% in size
#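 Viability of parental KB-3-1 cells, measured by CellTiter-Glo luminescence, followed a 72 h incubation at 37 °C with pinned compounds in phenol-red-free DMEM containing 10% FBS.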
# MCF10A rerep = A quantitative high throughput screen for small molecules that induce DNA re-replication in MCF 10a normal breast cells | MCF 10A DNA re-replication, Hoechst nuclear intensity, 48 h | Potency, µM (series often up to 46.1 µM), for the others: at the highest dose activity, positive = re-replication, most hits filed as activators | actives 2.9% (n = 350,000) | AID 624296, 2012; also: % of control where 0% means no effect; nearly all actives have a fitted effect of over 50% in size
# SW480 rereplic = A quantitative high throughput screen for small molecules that induce DNA re-replication in SW480 colon adenocarcinoma cells; SW480 DNA re-replication, Hoechst DNA content imaging, 48 h; actives 1.8% (n = 340,000); Potency, µM (doses to about 46.1 µM), without a hit: at the highest dose re-replication activation, actives largely listed as activators; also: % of control where 0% means no effect; nearly all actives have a fitted effect of over 55% in size
#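 Image-based read-out: total Hoechst fluorescence of nuclei (405 nm excitation, 500-530 nm emission), with hits raising the fraction of high-intensity nuclei. SW480 colon cells incubated 48 hr with compounds at 37 C.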
# RGS4 inhibitor = Inhibitors of Regulator of G Protein Signaling (RGS) 4: qHTS | Regulator of G-protein signaling 4 (Homo sapiens), P49798 | Transcreener GDP fluorescence polarization, RGS4-accelerated GTP hydrolysis | Potency, µM (top dose mostly 114 µM), for the others: at the highest dose activity change, negative = inhibition, hits mostly inhibitors | actives 0.039% (n = 390,000) | AID 504845, 2011; also: % is scaled to controls: 0 for no effect and ±100 for the full control effect; nearly all actives have a fitted effect of over 75% in size
#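 MLSMR compounds (23 nl, pin-transferred) preincubated 10 min at room temperature with a 500nM (2x) first reagent, then RGS4 at 900nM (2x) plus Transcreener GDP mix added; fluorescence polarization (620/688 nm) read before and after 90 min at 30 °C.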
# * hit, by the source's call; i = inactive; ? = inconclusive; / = no result given; [ ] = another dose, or the depositor's remark. Unless noted, calls follow the shape of the dose curve; as a rule, active = well fitted curve in the direction sought with a large enough effect; inconclusive = small, poorly fitted or top-dose-only effect, or another doubt; inactive = no such curve, though single readings can be large; an effect the other way counts as inactive or inconclusive. Potency is read from the fitted curve at half-maximal effect.
SMILES,PTAP TSG101 blk,KB-V1 MDR tox,KB-3-1 cytotox,MCF10A rerep,SW480 rereplic,RGS4 inhibitor
COc1ccc2c(C)c(CCC(=O)NCc3ccc(C)cc3)c(=O)oc2c1,/,i,i,/,/,2%
Cc1nn(Cc2ccc(Cl)cc2)c(C)c1NC(=O)c1cc(-c2ccco2)on1,-1%,i,i,23µM*,4%,21%
COc1cccc(-c2cc3nc(-c4ccccc4)cc(N4CCCC(O)C4)n3n2)c1 (configuration not stated),-2%,i,i,18µM*,15µM*,1%
Cc1ccc(-c2nnc(Nc3ccc(C(=O)N(C)C)cc3)c3ccccc23)cc1S(=O)(=O)N(C)C,/,?,i,/,/,-7%
COc1ccc(NC(=O)CCC2CCCCC2)cc1S(=O)(=O)N1CCCCC1,-4%,3.3µM*,5.2µM*,15%,1%,1%
CCN(CC)c1ccc(C=Nc2ccc(C)cc2C)c(O)c1,-1%,i,i,19%,-6%,-2%
O=C(/C=C/c1ccccc1)OCc1ccccc1,/,/,/,1%,-3%,/
Cc1ccc(C)c(N2C(=N)S/C(=C\c3ccc(-c4ccccc4C(=O)O)o3)C2=O)c1,0%,i,i,18µM*,-19%,-27%
CC(C)c1ccc(/C=N/NC(=O)c2ccccc2Cl)cc1,-1%,4.6µM*,15µM*,5.8µM*,13µM*,-6%
COc1ccccc1NC(=O)c1cc2c([nH]c1=O)CC(C)(C)CC2=O,/,i,i,/,/,21%
CN1CCN(c2ccc(Cl)cc2NC(=O)c2ccc(S(=O)(=O)N(C)C)cc2)CC1,-1%,i,i,19%,11µM*,21%
O=C1/C(=N\S(=O)(=O)c2cccs2)C([n+]2cccc(Cc3ccccc3)c2)=C([O-])c2ccccc21,?,i,?,0%,8.2µM*,-18%
Clc1cccc(-c2ccc(C=Nc3ccc(N4CCOCC4)cc3)o2)c1Cl,1%,i,i,21µM*,?,-34%[56.9 µM]
COc1ccc(OCc2cc(/C=N\NC(=O)c3ccccc3)ccc2OC)cc1,1%,?,6.5µM*,8.2µM*,15µM*,-34%
CC(=O)N1CCN(c2ccc(NC(=O)c3ccc(C)cc3)cc2)CC1,-2%,18µM*,i,3%,-5%,-1%
CCOC(=O)C1(S(=O)(=O)c2ccc(Cl)cc2)CCN(Cc2ccc(Cl)cc2)CC1,-1%,8.2µM*,?,20%,?,-23%
CCCCOC(=O)c1c(C)oc2c1cc(NS(=O)(=O)c1cc(OC)ccc1OC)c1ccccc12,/,i,i,/,/,12%
Cc1cc(C)cc(NC(=O)c2cc(S(=O)(=O)N3CCCC3)ccc2F)c1,/,i,i,/,/,25%
Cc1cccc(N2CCN(S(=O)(=O)c3cc(-c4cc(C)no4)ccc3C)CC2C)c1 (configuration not stated),2%,?,?,3.3µM*,10µM*,-17%
CCSc1ncc(Cl)c(C(=O)Nc2ccc(S(=O)(=O)N(C)c3ccccc3)cc2)n1,/,i,i,/,/,9%
CC1(C)Cc2nc3oc4c(N5CCOCC5)ncnc4c3cc2CO1,-6%,?,i,12%,-9%,8%
CC(C)Oc1ccc(CNC(=O)c2sc3ncccc3c2-n2cccc2)cc1,/,i,i,/,/,-18%
COc1ccc(CNC(=O)c2sc3nc4n(c(=O)c3c2C)CCCCC4)cc1,/,i,i,/,/,-38%
Cc1ccc(-c2nc3ccccc3n2C)o1,1%,i,?,29%,?,-43%
O=C(Nc1cccc(F)c1)[C@H](CSCc1ccccc1)N1Cc2ccccc2C1=O,/,i,i,/,/,3%
CCCCN(CCCC)CCNC(=O)Cn1nc(CC)n2c(cc3sc(C)cc32)c1=O,/,/,/,/,/,-4%
